# Data reported in ChEMBL document CHEMBL4513216, “Probing the Open Global Health Chemical Diversity Library for Multistage-Active Starting Points for Next-Generation Antimalarials” (ACS Infect Dis, 2020).
# Out of some 69,000 compounds screened, about 8,600 (12%) showed an effect of 50% or more. For the sample, strong results were picked, then their nearest neighbours and some compounds at random.
# Tested on: Plasmodium berghei
# Test: Screen against P. berghei liver stage (PbLuc), transformed with Luciferase, at 10uM
# Format: functional, HepG2
# Conditions: tested at 10 uM
row,SMILES,INHIBITION [%]
1,COCc1ncc(CN2CC[C@@](O)(COC)C(C)(C)C2)cn1,31
2,CC(C)OCc1noc(C2CC=CC2)n1,-20
3,O=C(NCC1CCCN(C(=O)NCCc2ccccc2)C1)c1ccco1 (stereo not drawn),59.1
4,Cc1nc(CN2C[C@@H]3CN(C(=O)c4cccn4C)C[C@@H]3C2=O)cs1,39.8
5,Cc1nccc(N[C@H]2CN(C(=O)CCN3CCCC3=O)C[C@@H]2C(C)C)n1,55
6,CC(C)COC1CC2(CCN(C(=O)Cc3ccccn3)CC2)C1,64.7
7,CN(C)c1cnn(CC(=O)N2Cc3ccccc3C2)c(=O)c1,31.4
8,CCOCC1CN(Cc2cccc(C#N)c2)Cc2nccn2C1 (stereo not drawn),41.8
9,CCN1CCN(CCCNC(=O)c2cc3ccc(C)cc3nc2C)CC1,37.2
10,CC(C)(C)OC(=O)N1CCN(C(=O)CCn2cccn2)CC1,38.05
11,CCn1cc(CNc2ccc(F)c(F)c2)cn1,-8
12,CS(=O)(=O)Cc1nc(CN2CCC(C(F)(F)F)CC2)cs1,52.2
13,O=C(NCc1cccs1)c1nc2c(o1)CN(C(=O)c1cccnc1)C2,-4.4
14,O=C(CCNc1ncccn1)Nc1ccc(Cn2cncn2)cc1,-4.56
15,N#CC1Sc2nnc(-c3ccccc3F)n2N=C1N (stereo not drawn),11.6
16,NC(=O)CCSCc1cc(Br)cc2cccnc12,-57.1
17,Cc1ccc(C(=O)N(C)CC(=O)Nc2cccc(C)n2)cn1,16.8
18,CCCc1cc(C(=O)N(C)Cc2ccc(OC)c3ncccc23)n(C)n1,67.9
19,Cc1cnc(CNc2ccccc2CN(C)C(=O)c2cccs2)o1,55.6
20,CC(=O)N1CCC(Oc2ccc(C#N)cn2)CC1,-43.5
21,CCN(CC)C(=O)CN1CCC(c2nc(C)c3c(n2)N(C)CCC3)CC1,8.12
22,O=C(Cc1cccs1)NS(=O)(=O)c1cccc2cnccc12,36.3
23,O=C(CCC1CCCC1)NCCn1nc(C2CCNC2)c2cccnc21 (stereo not drawn),38.7

row,SMILES,INHIBITION [%]
1,Nc1cc(C(=O)N2C[C@@H]3CC[C@H]2CN(Cc2cccnc2)C3)ccn1,4.64
2,Cc1ccc(CN(C)C(=O)c2cc(Cn3ccnc3C(C)C)[nH]n2)o1,42.3
3,Cc1noc(C2CCCN(C(=O)c3cc(Cl)ccc3F)C2)n1 (stereo not drawn),-49.5
4,O=C(CC1Cn2ncnc2NC1=O)Nc1ccccc1 (stereo not drawn),-46.2
5,CC(=O)N1[C@H](CN(C)C)C[C@@H]2CN(C(=O)c3cccc(F)c3)CC[C@@H]21,29.9
6,CCC1(CC)Cc2ccccc2-c2nc(NCCO)[nH]c(=O)c21,64
7,COc1ccc(C(=O)N2CCCC(C)C2)cc1F (stereo not drawn),28.5
8,Cc1nc(-c2ccccc2)sc1CNC(=O)c1ccc(=O)n(C)c1,39.6
9,COc1c(C2CCCN2C(=O)c2ccc3[nH]cnc3c2)c(C)nn1C (stereo not drawn),-2.19
10,O=c1[nH]c(NCCCO)nc2c1C1(CCCC1)Cc1ccccc1-2,64
11,Cc1ccc2c(c1)C1(CC2)CCN(CC(=O)O)CC1,19.5
12,CCc1cc(N(C)Cc2cc[nH]n2)n2nc(C)c(C)c2n1,81.7
13,CN(C)Cc1cnc2n1CCN(C(=O)Cc1ccc(F)cc1)CC2,52.6
14,Cc1ncsc1CCC(=O)N1CCn2cccc2C1c1cccnc1 (stereo not drawn),59.1
15,CN(Cc1noc(C2CC2)n1)C1CCN(Cc2nnc(C3CC3)o2)C1 (stereo not drawn),51.6
16,CCc1ccc(C(=O)O)cc1S(=O)(=O)Nc1ccc2c(c1)OCCO2,28
17,CC1CN(C)CCN1CC(=O)NCCOc1ccc(Cl)cc1 (stereo not drawn),35.95
18,Cc1cnc(C(=O)N2C[C@@H]3CN(CC4CCCC4)CCO[C@@H]3C2)cn1,13.6
19,CS(=O)(=O)N1CCOCC2(CCN(C(=O)c3cccnc3)CC2)C1,18.5
20,COCCCNC(=O)c1cc(C(C)C)nc(N2CCCC2)n1,-23.8
21,CN1CCN(C2CCCC2)C(CCO)C1 (stereo not drawn),7.24
22,CCC(CN1CCCC1)n1cncc1-c1cnn(-c2ccccc2)c1 (stereo not drawn),33.95
23,COc1cccc(C2CCCN2CCCNS(C)(=O)=O)c1 (stereo not drawn),15.3

row,SMILES,INHIBITION [%]
1,COc1ccc(CN2CCCn3cnc(COCC4CC4)c3C2)cc1,42.6
2,CC(=O)NCc1nnc2n1CCN(Cc1cccs1)C2,76.2
3,COc1ccc2c(c1)NC(C1CCNCC1)NS2(=O)=O (stereo not drawn),19.3
4,CSc1ncc(C(=O)N2C[C@@H]3CC[C@H]2CN(Cc2ccccc2)C3)cn1,-9.76
5,CCN1CCC2(C1)CN(S(=O)(=O)c1cn(C)cn1)C2,65.7
6,CSc1ccc(CN2CCCC3(CNC(=O)c4ccccc4O3)C2)cc1 (stereo not drawn),73.7
7,CC(=O)c1c(O)n(C)c2ccc(C)cc12,-10.5
8,Cc1nonc1OCCNc1ncnc2sc3c(c12)CCNC3,6.94
9,Cc1cc(CC(C)Nc2ncnc3cccc(F)c23)[nH]n1 (stereo not drawn),19.3
10,Cc1ccc(C(=O)N2CCC3(CCN(C(=O)c4cccnc4)C3)CC2)o1,34.7
11,O=C(C1COc2ccccc2O1)N1Cc2cnn(CCO)c2C1 (stereo not drawn),13.7
12,COc1ccc2cnn(CC(=O)NC3CCCC3)c(=O)c2c1OC,40.5
13,CC(C)C(=O)N1CCCC2(C1)CN(c1nncs1)CCO2 (stereo not drawn),30.3
14,CC(C)Cc1cc(C(=O)N2CCC(Cc3cnn(C)c3)C2)cc(O)n1 (stereo not drawn),26.6
15,Cn1cc(C(=O)N2CC[C@@H]3[C@@H]2CCN3Cc2cccc(F)c2)cn1,43.2
16,NCCn1nc(C2CCN(Cc3ccccc3Cl)C2)c2nccnc21 (stereo not drawn),-49
17,CN(C)S(=O)(=O)N1CC[C@H]2OCC[C@@]2(COc2cccnc2)C1,33
18,CN(C)CC(=O)N1CCC2(CC1)CN(c1ccsc1)C(=O)CO2,47.2
19,O=C(NC1CCC1)[C@@H]1CCO[C@@H]2CCN(CCc3ccccc3)C[C@H]21,53.5
20,CCOc1ccnc(N2CCN(Cc3ncccc3C)CC2)n1,27.9
21,O=C(CC1CC1)N1CCC2(COCc3cnc(-c4ccccc4)nc32)C1 (stereo not drawn),-21.1
22,C[C@@]1(O)CCN(C2CCOCC2)C[C@H]1n1ccc(=O)[nH]c1=O,10.95
